From PubChem BioAssay
Pf growth 48h: Primary qHTS for delayed death inhibitors of the malarial parasite plastid, 48 hour incubation; P. falciparum luciferase growth in erythrocytes, 48 h; AID 504832, 2011; 5.9% of 310,000 active; Potency, µM (series often up to 28.7 µM), for inactives: at the highest dose activity change, negative = inhibition, usual class: inhibitors; note: potency is the fitted concentration of half-maximal effect
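Here the parasites carry a stable luciferase gene and grow inside erythrocytes in Albumax-based RPMI medium with compound for one erythrocytic cycle. Activity is scored as loss of luminescent signal.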
Pf growth 96h: Primary qHTS for delayed death inhibitors of the malarial parasite plastid, 96 hour incubation | P. falciparum luciferase reporter growth, 96 h | Potency, µM (series often up to 28.7 µM), for the others: top-dose activity change, negative = inhibition, usual class: inhibitors | 6.9% of 320,000 active | AID 504834, 2011; note: potency is the fitted concentration of half-maximal effect
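Two parasite generations (96 h, 37 C, 5% CO2) of compound exposure in infected erythrocytes (0.05% parasitemia, 2% hematocrit). Luciferase-reporter P. falciparum; decreased luminescence indicates inhibited growth, aimed at apicoplast-acting delayed death.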
HCMV inh: qHTS Assay for inhibitors of the human cytomegalovirus (HCMV); activity change, negative = inhibition, % at 57.5 µM; HFF cells, HCMV-luciferase reporter, 72 h; stronger effect = lower value; 4.5% of 410,000 active; AID 1259415, 2018; in the data active = activity change below about -60%; inconclusive = no clear call, values can overlap the other calls; inactive = above about -39%
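After 16 h attachment at 37C, HFF cells received test compound and HCMV-luciferase (1 PFU/cell); reporter luminescence read 72 h later, data normalized against buffer-only and known inhibitor Salinomycin.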
HCV inhibitor: qHTS Assay for Inhibitors of Hepatitis C Virus (HCV); 3.4% of 340,000 active; Huh7.5.1 HCVcc-Cre infection, luciferase reporter, 44 h; Potency, µM (series often up to 41.8 µM), without a hit: top-dose activity change, negative = inhibition, actives largely listed as inhibitors; note: potency is the fitted concentration of half-maximal effect
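HCVcc-Cre virus at an moi near 0.5 was added right after compound to cells cultured 4 h from seeding (1,000 cells/well). Luciferase activity was determined 44 h later, 15 min after substrate addition at RT.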
Active calls of the source: *; ? = inconclusive; . = not tested or not shown; ! = repeats disagree; [ ] = another dose, or the depositor's remark. Sampled rows, rich in hits. Any-hit rate of the full collection: about 13%. Unless noted, calls come from the whole dose curve; as a rule, active = well fitted inhibition curve with a large enough effect; inconclusive = small, poorly fitted or top-dose-only effect, or another doubt; inactive = no such curve, though single readings can be large or run the other way. % is set by controls: 0 for no effect and ±100 for the full control effect.

SMILES | Pf growth 48h | Pf growth 96h | HCMV inh | HCV inhibitor
CCNC(=O)C1Cc2ccccc2CN1S(=O)(=O)c1ccc(F)cc1 (centres undefined) | 0.828µM* | 24.8% | -0.6 | 6.2%
COc1cc(C(=O)OCC(=O)N(C)Cc2ccccc2)cc(OC)c1OC | ? | ? | -25.8 | -23.2%
COc1ccc(NC(=S)NCCc2ccccc2)c(OC)c1 | -10.7% | . | 6.2 | 22.4µM*
Cc1cc(C)c(NC(=O)CCn2c(=O)c3cccn3c3cccnc32)c(C)c1 | . | . | 2.4 | .
Cc1cc(N=Nc2ccc(Cl)cc2)cc(CN2CCOCC2)c1O | 4.65µM* | 2.33µM* | -2.1 | -12.7%
CCn1cc(C(=O)O)c(=O)c2cnc(N3CCN(C(=S)Nc4ccc(F)cc4)CC3)nc21 | ? | 0.928µM* | -38.6 | 21.3%
O=C(CCN1CCN2CCCC2C1)N1c2ccccc2Sc2ccc(Cl)cc21 (centres undefined) | ? | 10.7µM*! | -1.1 | ?
CCN(CC(=O)Nc1ccc(C)c(S(=O)(=O)N2CCOCC2)c1)Cc1ccccc1 | 11.7µM* | ? | -22.1 | -24.7%
O=C(CSc1nc(=O)n(Cc2ccncc2)c2c1CCC2)Nc1ccccc1 | . | . | 8.2 | .
COc1ccc(-c2nn(-c3ccccc3)cc2/C=N/NC(=O)c2ccc(Br)o2)cc1 | ? | ? | -13.8 | ?
CNC(=O)c1cc(Nc2nnc(-c3ccc(O)cc3)c3ccccc23)ccc1OC | ? | 22.8% | -31.0 | ?
O=C(N/C(=C/c1cccc(Br)c1)c1nc(=S)[nH][nH]1)c1ccccc1 | 24.1% | -25.2% | -37.0 | 18.7%
COc1ccccc1-c1nc2c(c(SCc3cccc(Cl)c3)n1)Cc1c(CO)cnc(C)c1O2 | . | . | 2.8 | .
Cc1ccc(Cl)cc1N1CCN(C(=O)Cc2c(C(=O)O)c(C)cn2C)CC1 | . | . | 2.0 | .
NC(=O)Cn1c(=O)n(Cc2ccco2)c(=O)c2c3c(sc21)CCCCC3 | ? | -17.4% | -21.0 | 6.3%
CCS(=O)(=O)c1ncc(Cl)c(C(=O)Nc2ccc(S(=O)(=O)N3CCC(C)CC3)cc2)n1 | 15.2% | 64.0% | -99.6* | ?
Cc1ccc(-c2ccc(CN3C(CC(C)C)C(=O)N(Cc4cn(CCC5OCCO5)nn4)CCS3(=O)=O)cc2)cc1 (centres undefined) | . | . | -101.2* | .
COC(=O)c1cc(NC(C)=O)ccc1N1CCOCC1 | 24.0% | 439.3% | 8.5 | 2.3%
COc1ccc(-c2nc(-c3cccnc3)no2)cc1OC | 64.0% | 52.9% | 47.9 | 2.2%
COc1cccc(N2CCN(C(=O)CCCCCNc3nc(=S)[nH]c4ccccc34)CC2)c1 | -10.4% | 14.0% | -62.3* | 11.2µM*
CN(C1CCCCC1)S(=O)(=O)c1ccc2c(c1)c(=O)c(C(=O)NCc1ccc(Cl)cc1)cn2C | . | . | 7.7 | .
COc1cccc(CNCCc2c[nH]c3ccccc23)c1 | 22.1% | ? | -2.6 | -0.1%
CC(C)c1ccc(NC(=O)C2Cc3c(-c4cccc(F)c4)ccnc3O2)cc1 (centres undefined) | . | . | -75.8* | .
NS(=O)(=O)c1ccc(CCNC(=O)CCc2ccccc2)cc1 | . | . | 12.8 | 19.0%
CCOC(=O)C1=C(C)N(C)C(C)=C(C(=O)OCC)C1c1ccc(Cl)cc1 | ? | ? | -36.5 | -11.2%
SMILES | Pf growth 48h | Pf growth 96h | HCMV inh | HCV inhibitor
Cc1cccc(-n2c(SCC(=O)N3CC(=O)Nc4ccccc43)nc3ccccc3c2=O)c1C | ? | 3.7µM* | -64.5* | ?
CCn1cc(C(=O)N2CCN(c3ccccc3F)CC2)c(=O)c2cc(S(=O)(=O)N(C)C3CCCCC3)ccc21 | . | . | 20.1 | .
Cc1ccc(NC(=O)CN(CCc2ccccc2)S(=O)(=O)c2ccccc2)c(C)c1 | . | . | -11.6 | .
CCOC(=O)CC1CCCCN1C(=O)c1cc(COc2cccc3cnccc23)on1 (centres undefined) | -26.7% | 42.8% | -87.0* | 2.24µM*
Cc1ccc(NC(=O)C2CCN(C(=O)c3cnn(-c4ccccc4)c3-n3cccc3)CC2)cc1C | . | . | -20.9 | .
Cc1ccc2[nH]c(=O)c(C(c3nnnn3C3CCCC3)N(Cc3cccnc3)Cc3ccco3)cc2c1 (centres undefined) | ? | . | 11.5 | -16.4%
NC(Cc1ccc(O)cc1)C(=O)NN=Cc1ccccc1O (centres undefined) | . | . | 21.0 | .
Cc1ccc(NS(=O)(=O)c2ccc3c(c2)CC(=O)N3)cc1F | ? | -27.8% | -62.4* | 17.8%
COc1ccc(/C=N/NC(=O)c2cccc([N+](=O)[O-])c2)cc1OC(=O)c1ccccc1 | -4.6% | . | -35.5 | 11.2µM*
CC(C)c1ccc2occ(CC(=O)N(Cc3ccc(F)cc3)C3CCS(=O)(=O)C3)c2c1 (centres undefined) | . | . | -64.5* | .
COC(=O)C1=C(c2ccc(F)cc2OCc2ccccc2)C[C@@H]2CC[C@H]1N2C(=O)N1CCCC1 | 9.28µM* | ? | -6.5 | 11.2µM*
C=CC1CN2CCC1CC2[C@@H](OC(=O)c1ccc(OC)cc1)c1ccnc2ccccc12 (some centres undefined) | 2.94µM* | 12.0% | -19.7 | 19.9%
O=C1CC(c2cccc(Cl)c2Cl)c2cc3c(cc2N1)OCCO3 (centres undefined) | . | . | -28.8 | .
COc1ccc(/C(C)=N/NC(=O)c2ccccc2N)cc1 | ? | 3.7µM* | 30.7 | 15.4%
COc1ccc(OC)c(C(=O)c2c(N)c(-c3nc(-c4ccc(C)c(C)c4)cs3)c3ccccn23)c1 | . | . | 1.8 | .
COc1ccc(C2NC(=O)NC(C)=C2C(=O)Nc2cc(C)cc(C)c2)c(OC)c1 (centres undefined) | . | . | 10.7 | .
COc1ccc(-c2cc(C(F)(F)F)n3nc(C(=O)Nc4cccc(C(F)(F)F)c4)c(Br)c3n2)cc1 | . | . | -13.9 | .
CC1CCc2nn(CC(=O)Nc3cccc(C(F)(F)F)c3)c(=O)cc2C1 (centres undefined) | . | . | -16.7 | .
Cc1cc2nc(-c3cc4ccccc4[nH]3)c(=O)n(/C=C(/c3ccccc3)n3c(=O)[nH]c4ccccc43)c2cc1C | . | . | 10.1 | .
O=C(Nc1cc(S(=O)(=O)Nc2ccc(Cl)cc2)ccc1N1CCCCC1)c1ccc(F)cc1 | ? | ? | -64.5* | 7.08µM*
CCC1=C(c2ccc(C)cc2)S(=O)(=O)N=C1N1CCC(C(=O)NCc2ccc(C)cc2)CC1 | . | . | 8.9 | .
COc1ccc(CCC(=O)NCc2ccc3c(c2)CCN3C(=O)c2cccc(C)c2)cc1 | . | . | -72.4* | .
Cc1ccc(NC(=O)c2nc(-c3ccncc3)no2)c(Cl)c1 | . | . | 71.7 | .
COc1ccc(C2CC(=O)C(C3NCCc4ccccc43)=C(O)C2n2cncn2)cc1 (centres undefined) | 16.5µM* | 65.8% | 18.0 | -11.4%
CC(C)[C@H](N)c1cn([C@@H](CO)C(=O)N2CCNCC2)nn1 | 15.7% | 59.5% | 9.0 | 14.7%
SMILES | Pf growth 48h | Pf growth 96h | HCMV inh | HCV inhibitor
CCC1=C(c2ccc(C)cc2)S(=O)(=O)N=C1N1CCC(C(=O)NCCc2ccc(Cl)cc2)CC1 | . | . | -86.5* | .
CC1CCC2C(=O)N(c3ccc(NC4CCN(Cc5ccccc5)CC4)c([N+](=O)[O-])c3)C(=O)C2C1 (centres undefined) | 11.7µM* | 18.1% | ? | -11.0%
CCN(C(=O)COC(=O)c1c(C)c(-c2ccccc2)nc2ccccc12)C1CCS(=O)(=O)C1 (centres undefined) | ? | ? | 3.1 | 12.6µM*
O=c1cc(-c2ccccc2)[nH]c2ccc(F)cc12 | 0.586µM* | 1.47µM* | -62.0* | -9.6%
Cc1ccc(NC(=O)Cn2c(=O)n(Cc3nc(C)no3)c(=O)c3cc4c(cc32)OCO4)c(C)c1 | . | . | -5.7 | .
Cc1cc(C)n(-c2ccc(C(=O)OC(C)C)cc2)n1 | 83.2% | 0.0% | -15.5 | 1.3%
CC(C)c1ccc(OCC(O)CNC(C)c2ccccc2)cc1 (centres undefined) | 4.65µM* | ? | -23.5 | ?
